Source: PubChem BioAssay
CYP2C9 inhib = inhibitors of human CYP2C9; AID 777; inhibition, % at 5 µM; actives 20% (n = 96,000); P11712; CYP2C9 Supersomes, luciferin-H conversion, luminescence;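 active = blocking of liver enzyme CYP2C9 beyond about 50% at 5 µM, limit read from the data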
PTK2B oligo ant = Pyk2 (human) oligomerization antagonism | Q14289 | Q293 cells, Pyk2 FERM NanoBiT luminescence; active compounds read low | z-score (the deposit names both 25 µM and 10 µM) | actives 0.83% (n = 99,000) | AID 1347419;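 active = Z-score of -3 or lower, scaled per plate to the spread of control and sample wells; inactive = z-score above -3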;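 note: negative z-score means lost luminescence so less FERM oligomerization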
CYP2C19 act = increases human CYP2C19 enzyme activity; AID 1025; 96,000 tested, under 10 active; activation factor at 5 µM; recombinant CYP2C19, luciferin-H EGE luminescence; active compounds read high; 0 = fully inhibited enzyme, 1 = untreated enzyme;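 active = activation factor of at least 2 at 5 µM in the primary screen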;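 note: 0 = wells with 2.5 mM tranylcypromine and 1 = vehicle-only wells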
Target sequence (P33261 whole entry, looked up): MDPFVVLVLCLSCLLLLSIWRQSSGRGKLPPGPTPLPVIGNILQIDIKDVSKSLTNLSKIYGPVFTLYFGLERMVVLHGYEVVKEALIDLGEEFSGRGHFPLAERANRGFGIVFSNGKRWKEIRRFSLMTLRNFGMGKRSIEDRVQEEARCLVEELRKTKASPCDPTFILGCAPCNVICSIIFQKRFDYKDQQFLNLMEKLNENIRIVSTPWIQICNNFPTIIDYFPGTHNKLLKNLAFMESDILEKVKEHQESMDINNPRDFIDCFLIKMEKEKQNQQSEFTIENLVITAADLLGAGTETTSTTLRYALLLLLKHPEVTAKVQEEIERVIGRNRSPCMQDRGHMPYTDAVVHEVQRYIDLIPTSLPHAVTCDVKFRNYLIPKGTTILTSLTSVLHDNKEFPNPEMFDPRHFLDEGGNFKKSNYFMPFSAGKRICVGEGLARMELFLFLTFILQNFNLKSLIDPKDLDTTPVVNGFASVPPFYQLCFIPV
CYP2C19 inhib = inhibitors of human CYP2C19; P33261; CYP2C19 Supersomes, luciferin-H EGE luminescence, 30 min; inhibition, % at 5 µM; actives 21% (n = 96,000); AID 778;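 active = CYP2C19 inhibition above a set limit at 5 µM in the primary screen, cut at about 50% in these data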;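 note: plate controls were negative control wells for no effect and 2.5 mM tranylcypromine positive control for full effect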
CYP2C9 act = increases human cytochrome P450 2C9 activity; recombinant CYP2C9, luciferin-H conversion, luminescence; active compounds read high; factor 1 = untreated enzyme, 0 = blocked; activation factor at 5 µM; actives 1.4% (n = 96,000);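 active = activation factor of 2 or more for CYP2C9 at a 5 µM dose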;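 note: 0 = sulfaphenazole-blocked wells and 1 = vehicle-only wells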
An asterisk follows results filed as active; . = no result shown. A selection: hits, their analogues and other compounds. The true share with any hit is near 28%.

SMILES | CYP2C9 inhib | PTK2B oligo ant | CYP2C19 act | CYP2C19 inhib | CYP2C9 act
CP(=O)(O)CCCN | 24 | -0.24 | 0.4 | 61* | 0.8
C=CCn1c(O)c(C(C)=NCCO)c(=O)[nH]c1=O | 5 | 0.33 | 1 | -2 | 1
CCCCn1c(O)c(C(C)=NCCCn2ccnc2)c(=O)[nH]c1=O | 90* | 0.38 | 0.7 | 33 | 0.1
CCC(=NCC1CCCO1)c1c(O)[nH]c(=O)[nH]c1=O (stereo not drawn) | 8 | 0.17 | 1 | -2 | 0.9
O=C(c1ccco1)c1cn(Cc2ccccc2)c2ccccc12 | 93* | -0.23 | 0.1 | 93* | 0.1
CCCCCCN=C(C)c1c(O)n(CCCC)c(=O)[nH]c1=O | 66* | -1.5 | 0.5 | 55* | 0.3
CC1(C)CN=C(Nc2ccc(F)c(F)c2)S1 | 26 | . | 0.4 | 62* | 0.7
CN1C2CCC1/C(=C/c1ccccn1)C(=O)/C2=C\c1ccccn1 | . | 1.6 | . | . | .
CN1C(=O)N(C)C(=O)C(CCc2ccccn2)(CCc2ccccn2)C1=O | -20 | 0.08 | 1 | 4 | 1.2
O=C(Cn1cc(C(=O)c2ccccc2F)c2ccccc21)NCc1ccco1 | 26 | -3.2* | 0.9 | 12 | 0.7
CC1CCCCN1CC(=O)c1ccc2cc[nH]c2c1 (stereo not drawn) | 25 | . | 0.8 | 18 | 0.7
CN(CC1COc2ccccc2O1)c1nc(-c2cccnc2)nc2ccccc12 (stereo not drawn) | . | -1.9 | . | . | .
N#Cc1ccccc1Cn1cc(C(=O)c2ccco2)c2ccccc21 | 56* | -1 | 0.3 | 66* | 0.4
CCN(CC)P(=O)(NC(=O)C(Cl)(Cl)Cl)N(CC)CC.[Cl-].[Cl-].[Cl-].[Nd+3] | 90* | 0.64 | 0.9 | 11 | 0.1
C=CCn1c(O)c(C(C)=NCc2cc(OC)cc(OC)c2)c(=O)[nH]c1=O | 85* | -0.83 | 0.2 | 83* | 0.2
N#Cc1ccccc1Cn1cc(C(=O)C2CC2)c2ccccc21 | 17 | -0.53 | 0.7 | 31 | 0.8
CCC(=O)c1cn(Cc2ccccc2C#N)c2ccccc12 | 52* | -1.6 | 0.2 | 76* | 0.5
O=C(O)Cn1cc(C(=O)c2ccccc2)c2ccccc21 | -2 | 1.3 | 1.1 | -8 | 1
Cn1c(O)c(C=NCc2ccco2)c(=O)n(C)c1=O | 28 | -1.3 | 0.5 | 52* | 0.7
CN1C(=O)C(=Cc2ccc(N3CCCCCC3)o2)C(=O)N(C)C1=S | 23 | -1 | 0.4 | 59* | 0.8
O=C1NC(=O)C(CCc2ccncc2)(Cc2ccc3c(c2)OCO3)C(=O)N1CCc1ccccc1 (stereo not drawn) | 90* | -1.8 | 0 | 99* | 0.1
CN(C)C(=O)Oc1ccc(OC(=O)N(C)C)cc1 | 19 | -0.62 | 0.9 | 9 | 0.8
CC(=O)OC1C2CCC1C(N1CCCC1)CC2 (stereo not drawn) | -47 | 0.31 | 1.2 | -15 | 1.5
O=C(N/N=C1/CN2CCC1CC2)c1cc2ccccc2cc1O | -4 | -0.54 | 1.1 | -10 | 1
O=C1NC(=O)C(CCc2ccncc2)(C2CCCCC2)C(=O)N1 | 70* | 0.38 | 0.4 | 64* | 0.3
SMILES | CYP2C9 inhib | PTK2B oligo ant | CYP2C19 act | CYP2C19 inhib | CYP2C9 act
CN1CCc2nc3sc(C#N)c(N)c3c(-c3cccs3)c2C1 | 56* | -0.42 | 0.9 | 10 | 0.4
CN1C(=O)N(C)C(=O)C(CCc2ccncc2)(Cc2ccc3c(c2)OCO3)C1=O | 74* | -0.43 | 0 | 99* | 0.3
CCCCn1c(O)c(C=NCCN2CCCCC2)c(=O)[nH]c1=O | -13 | -0.05 | 1.1 | -13 | 1.1
CN1CCc2nc(SCC(=O)OC(C)(C)C)c(C#N)cc2C1 | 22 | 1.1 | 0.3 | 71* | 0.8
Cc1ccccc1-n1c(O)c(C=Nc2ccc(N(C)C)cc2)c(=O)[nH]c1=O | 0 | -1 | 1 | 5 | 1
CCC1(CCc2ccncc2)C(=O)NC(=O)NC1=O | 42 | -0.19 | 1 | 4 | 0.6
COc1ccc2nc(/N=C/c3c(O)n(-c4cccc(Cl)c4)c(=O)[nH]c3=O)sc2c1 | -14 | 0.25 | 1.1 | -11 | 1.1
c1ccc(C2CC3CC4(CCCC4)N2O3)cc1 (stereo not drawn) | -28 | -0.04 | 0.7 | 26 | 1.3
O=C1N(CN2CCOCC2)c2ccccc2C1(O)c1c[nH]c2ccccc12 (stereo not drawn) | 2 | -0.34 | 0.8 | 18 | 1
CCc1cc2c(s1)NC(=O)CN=C2c1cccs1 | 39 | -0.41 | 0.6 | 44 | 0.6
O=C(c1ccco1)C12CN3CN(CN(C3)C1)C2 | . | -0.71 | . | . | .
O=C(c1ccccc1F)c1cn(CC(=O)N2CCCC2)c2ccccc12 | 15 | 0.07 | 0.7 | 35 | 0.9
C(#CCN1CCOCC1)COCC#Cc1ccccc1 | -3 | 1.4 | 0.4 | 60* | 1
CC(=NCc1ccco1)c1c(O)n(C)c(=O)n(C)c1=O | 18 | 0.35 | 0.6 | 36 | 0.8
O=C(c1ccco1)c1cn(Cc2ccccc2Cl)c2ccccc12 | 89* | -0.39 | 1.3 | -27 | 0.1
CCn1cc(C(=O)c2cccs2)c2ccccc21 | -209 | 0.23 | 0.9 | 11 | 3.1*
COc1ccc2[nH]c(C)c(CCN3CCC(=O)C(C)C3C)c2c1 (stereo not drawn) | 51* | . | 0.1 | 89* | 0.5
Cc1ccc2c(c1)C1CN(C)CCC1N2C(=O)COc1ccc(S(=O)(=O)N2CCOCC2)cc1 (stereo not drawn) | 2 | -0.5 | 0.9 | 8 | 1
C=CCn1c(O)c(C(=O)CCCCCC)c(=O)[nH]c1=O | 57* | 1.3 | 0.9 | 5 | 0.4
CC1CN=C(Nc2ccc(N(C)C)cc2)S1 (stereo not drawn) | 3 | 0.08 | 0.4 | 56* | 1
CNC(=O)Oc1ccc2c(c1)C(=O)c1ccccc1CO2 | 40 | -0.36 | 0.4 | 61* | 0.6
CCOC(=O)CN1C(=O)C2(C(C#N)=C(N)Oc3ccccc32)C(C(=O)OC)=C1C (stereo not drawn) | -4 | 2.1 | 0.8 | 16 | 1
COC(=O)CSC1=NP(=S)(SCC(=O)OC)N2CCCC2=C1C#N (stereo not drawn) | 33 | 0.7 | 0.5 | 49 | 0.7
C=CCn1c(O)c(C(C)=NCc2cccnc2)c(=O)[nH]c1=O | 8 | 0.37 | 0.3 | 68* | 0.9
CCCCN1CCC(C#N)(Nc2ccccc2)CC1 | 21 | -0.22 | 0.3 | 71* | 0.8
CCCCn1c(O)c(C(C)=NCCCN(CC)CC)c(=O)[nH]c1=O | 12 | 1.9 | 1 | -1 | 0.9
CSCCC(N=Cc1c(O)n(-c2ccc(Br)cc2)c(=O)[nH]c1=O)C(=O)OC(C)(C)C (stereo not drawn) | -56 | -0.4 | 1 | -2 | 1.6
Cc1cc(C=C2C(=O)N(C)C(=S)N(C)C2=O)c(C)n1C1CCCC1 | 29 | 0.03 | 0.9 | 11 | 0.7
COCCOC(=O)c1c(C)oc2ccc(OC(=O)N(C)C)cc12 | 42 | 0.49 | 0.4 | 63* | 0.6
Fc1ccc(CCNCc2ccc(Cl)c(Cl)c2)cc1 | 7 | 2.1 | 0 | 96* | 0.9
